Unmarked numbers belong to inactive results.
What was measured:
Experiment in all cases: log2 ratio of Biotin-Ahx-Ub-VS probe labelling (fragment/DMSO); higher = less target engagement (more negative = stronger competition), active = hit call of the paper (q ≤ 0.05, log2 ratio ≤ -1)
Settings in all cases: compound concentration: 200 uM; treatment time: 3 h
USP16 = USP16 (UniProt Q9Y5T5)
Summary of the method: (§1)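 Global-median-normalised Spectronaut label-free quantities were compared by unpaired t-test, and values are average log2 ratios of fragment over vehicle. Only proteins with ≥2 unique peptides were used. HEK293T lysate (495 µg per sample) was treated in triplicate with fragment at 200 µM or vehicle for 3 h and then with Biotin-Ahx-Ub-VS at 0.5 µM final for 1 h. Labelled DUBs were then NeutrAvidin-enriched, digested with LysC and trypsin, and run by diaPASEF LC-MS/MS.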

USP19 = target: T1, USP19 (UniProt O94966)
T1 sequence (whole entry): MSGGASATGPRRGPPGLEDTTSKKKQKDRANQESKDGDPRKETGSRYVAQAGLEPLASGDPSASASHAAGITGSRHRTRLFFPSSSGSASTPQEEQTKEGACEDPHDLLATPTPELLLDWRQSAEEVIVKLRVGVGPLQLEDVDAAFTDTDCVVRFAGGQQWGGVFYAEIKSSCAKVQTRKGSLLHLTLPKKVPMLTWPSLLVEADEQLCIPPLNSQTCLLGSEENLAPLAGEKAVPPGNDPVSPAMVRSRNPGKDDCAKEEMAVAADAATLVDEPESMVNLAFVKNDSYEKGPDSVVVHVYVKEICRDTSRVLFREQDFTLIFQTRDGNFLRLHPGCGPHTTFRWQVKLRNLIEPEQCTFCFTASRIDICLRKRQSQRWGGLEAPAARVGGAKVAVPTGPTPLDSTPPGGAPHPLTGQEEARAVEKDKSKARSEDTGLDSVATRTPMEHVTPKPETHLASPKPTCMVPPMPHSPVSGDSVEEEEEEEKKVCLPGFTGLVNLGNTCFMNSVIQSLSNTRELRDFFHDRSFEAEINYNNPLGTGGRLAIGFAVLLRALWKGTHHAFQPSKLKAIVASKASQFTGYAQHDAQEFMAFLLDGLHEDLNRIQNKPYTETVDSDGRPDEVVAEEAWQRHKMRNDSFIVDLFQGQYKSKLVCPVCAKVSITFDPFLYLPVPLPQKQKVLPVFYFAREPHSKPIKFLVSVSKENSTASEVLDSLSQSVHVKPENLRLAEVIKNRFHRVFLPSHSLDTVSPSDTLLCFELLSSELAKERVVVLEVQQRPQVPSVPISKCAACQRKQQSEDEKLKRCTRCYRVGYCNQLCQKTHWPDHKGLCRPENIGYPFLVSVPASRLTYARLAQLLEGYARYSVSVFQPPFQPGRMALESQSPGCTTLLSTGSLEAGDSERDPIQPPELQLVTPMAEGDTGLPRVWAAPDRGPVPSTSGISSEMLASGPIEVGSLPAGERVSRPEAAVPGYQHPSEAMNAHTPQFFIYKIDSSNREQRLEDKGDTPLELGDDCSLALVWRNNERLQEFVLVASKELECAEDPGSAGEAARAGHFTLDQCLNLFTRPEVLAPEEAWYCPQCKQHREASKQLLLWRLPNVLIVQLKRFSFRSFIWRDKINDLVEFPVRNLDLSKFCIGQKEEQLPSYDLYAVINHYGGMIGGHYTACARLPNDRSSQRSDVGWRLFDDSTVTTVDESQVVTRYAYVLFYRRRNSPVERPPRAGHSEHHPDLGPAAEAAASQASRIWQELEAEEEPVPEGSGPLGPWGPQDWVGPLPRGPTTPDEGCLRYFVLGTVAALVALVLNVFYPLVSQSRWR
Summary of the method: as §1

USP24 = USP24 (UniProt Q9UPU5)
USP24, sequence (Q9UPU5 whole entry): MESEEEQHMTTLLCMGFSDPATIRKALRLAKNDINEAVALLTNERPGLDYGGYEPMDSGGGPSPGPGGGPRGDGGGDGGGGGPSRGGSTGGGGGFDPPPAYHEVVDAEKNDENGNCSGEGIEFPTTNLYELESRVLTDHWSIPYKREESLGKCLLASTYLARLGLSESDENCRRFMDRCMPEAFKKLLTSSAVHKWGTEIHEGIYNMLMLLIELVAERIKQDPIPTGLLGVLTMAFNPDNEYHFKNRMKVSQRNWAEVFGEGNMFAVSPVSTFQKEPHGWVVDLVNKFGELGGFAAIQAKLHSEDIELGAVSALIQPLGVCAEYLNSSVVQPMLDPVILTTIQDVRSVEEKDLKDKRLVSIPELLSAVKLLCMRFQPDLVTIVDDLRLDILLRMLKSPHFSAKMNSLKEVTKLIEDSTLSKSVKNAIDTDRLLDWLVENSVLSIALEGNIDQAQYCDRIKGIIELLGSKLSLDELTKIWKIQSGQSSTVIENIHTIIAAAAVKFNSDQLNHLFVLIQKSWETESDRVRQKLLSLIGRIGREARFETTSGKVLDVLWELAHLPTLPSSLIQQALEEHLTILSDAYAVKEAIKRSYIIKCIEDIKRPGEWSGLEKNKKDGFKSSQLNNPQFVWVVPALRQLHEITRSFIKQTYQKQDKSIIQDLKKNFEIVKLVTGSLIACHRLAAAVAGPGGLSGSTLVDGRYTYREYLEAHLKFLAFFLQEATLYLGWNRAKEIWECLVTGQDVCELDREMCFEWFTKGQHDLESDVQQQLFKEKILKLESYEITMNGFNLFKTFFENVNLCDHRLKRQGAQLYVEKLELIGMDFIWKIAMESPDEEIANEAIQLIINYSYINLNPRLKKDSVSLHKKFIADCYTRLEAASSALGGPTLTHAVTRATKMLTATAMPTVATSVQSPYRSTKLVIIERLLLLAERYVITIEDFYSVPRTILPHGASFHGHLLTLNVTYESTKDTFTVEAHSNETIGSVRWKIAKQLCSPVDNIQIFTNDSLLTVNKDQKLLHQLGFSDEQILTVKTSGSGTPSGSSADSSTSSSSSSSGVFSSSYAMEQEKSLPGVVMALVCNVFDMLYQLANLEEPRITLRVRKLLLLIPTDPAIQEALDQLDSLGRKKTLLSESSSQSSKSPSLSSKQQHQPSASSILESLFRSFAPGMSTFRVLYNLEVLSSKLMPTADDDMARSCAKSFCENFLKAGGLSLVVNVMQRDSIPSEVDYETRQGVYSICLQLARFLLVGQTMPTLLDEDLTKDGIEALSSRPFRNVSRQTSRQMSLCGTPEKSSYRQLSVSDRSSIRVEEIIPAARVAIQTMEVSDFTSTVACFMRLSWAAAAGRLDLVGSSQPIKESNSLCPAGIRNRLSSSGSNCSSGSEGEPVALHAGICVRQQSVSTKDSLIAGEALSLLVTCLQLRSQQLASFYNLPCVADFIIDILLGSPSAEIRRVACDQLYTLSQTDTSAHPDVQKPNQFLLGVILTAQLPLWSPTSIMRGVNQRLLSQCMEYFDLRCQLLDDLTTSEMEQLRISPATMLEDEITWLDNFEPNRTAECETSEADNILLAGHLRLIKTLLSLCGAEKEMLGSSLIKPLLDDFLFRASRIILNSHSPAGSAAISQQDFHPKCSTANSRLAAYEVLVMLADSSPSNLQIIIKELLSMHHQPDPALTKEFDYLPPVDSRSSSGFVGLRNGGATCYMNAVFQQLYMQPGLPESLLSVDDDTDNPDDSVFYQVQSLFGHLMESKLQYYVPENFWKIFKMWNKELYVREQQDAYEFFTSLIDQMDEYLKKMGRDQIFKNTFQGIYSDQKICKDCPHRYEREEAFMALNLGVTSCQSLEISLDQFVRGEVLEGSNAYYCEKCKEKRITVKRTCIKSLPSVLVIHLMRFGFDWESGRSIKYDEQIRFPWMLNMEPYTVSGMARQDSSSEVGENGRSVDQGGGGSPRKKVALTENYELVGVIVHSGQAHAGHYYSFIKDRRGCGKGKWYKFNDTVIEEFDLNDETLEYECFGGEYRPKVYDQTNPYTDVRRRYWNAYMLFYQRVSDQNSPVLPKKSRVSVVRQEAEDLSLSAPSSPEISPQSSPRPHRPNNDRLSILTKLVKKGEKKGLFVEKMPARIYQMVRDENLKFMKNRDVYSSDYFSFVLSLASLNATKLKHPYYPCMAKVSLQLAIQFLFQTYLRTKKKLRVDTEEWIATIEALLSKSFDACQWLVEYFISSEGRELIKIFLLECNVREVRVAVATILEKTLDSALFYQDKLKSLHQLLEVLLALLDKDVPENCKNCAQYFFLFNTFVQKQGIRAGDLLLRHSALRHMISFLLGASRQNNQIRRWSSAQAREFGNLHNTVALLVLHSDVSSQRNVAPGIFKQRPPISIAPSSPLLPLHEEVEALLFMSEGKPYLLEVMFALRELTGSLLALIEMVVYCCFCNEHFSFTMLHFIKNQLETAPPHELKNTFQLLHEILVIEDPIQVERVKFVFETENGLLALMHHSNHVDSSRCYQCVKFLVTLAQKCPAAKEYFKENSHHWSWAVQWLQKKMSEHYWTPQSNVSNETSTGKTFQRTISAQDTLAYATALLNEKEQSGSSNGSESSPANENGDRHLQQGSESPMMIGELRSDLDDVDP
Summary of the method: as §1

USP25 = target: T2, USP25 (UniProt Q9UHP3)
T2 sequence (whole entry): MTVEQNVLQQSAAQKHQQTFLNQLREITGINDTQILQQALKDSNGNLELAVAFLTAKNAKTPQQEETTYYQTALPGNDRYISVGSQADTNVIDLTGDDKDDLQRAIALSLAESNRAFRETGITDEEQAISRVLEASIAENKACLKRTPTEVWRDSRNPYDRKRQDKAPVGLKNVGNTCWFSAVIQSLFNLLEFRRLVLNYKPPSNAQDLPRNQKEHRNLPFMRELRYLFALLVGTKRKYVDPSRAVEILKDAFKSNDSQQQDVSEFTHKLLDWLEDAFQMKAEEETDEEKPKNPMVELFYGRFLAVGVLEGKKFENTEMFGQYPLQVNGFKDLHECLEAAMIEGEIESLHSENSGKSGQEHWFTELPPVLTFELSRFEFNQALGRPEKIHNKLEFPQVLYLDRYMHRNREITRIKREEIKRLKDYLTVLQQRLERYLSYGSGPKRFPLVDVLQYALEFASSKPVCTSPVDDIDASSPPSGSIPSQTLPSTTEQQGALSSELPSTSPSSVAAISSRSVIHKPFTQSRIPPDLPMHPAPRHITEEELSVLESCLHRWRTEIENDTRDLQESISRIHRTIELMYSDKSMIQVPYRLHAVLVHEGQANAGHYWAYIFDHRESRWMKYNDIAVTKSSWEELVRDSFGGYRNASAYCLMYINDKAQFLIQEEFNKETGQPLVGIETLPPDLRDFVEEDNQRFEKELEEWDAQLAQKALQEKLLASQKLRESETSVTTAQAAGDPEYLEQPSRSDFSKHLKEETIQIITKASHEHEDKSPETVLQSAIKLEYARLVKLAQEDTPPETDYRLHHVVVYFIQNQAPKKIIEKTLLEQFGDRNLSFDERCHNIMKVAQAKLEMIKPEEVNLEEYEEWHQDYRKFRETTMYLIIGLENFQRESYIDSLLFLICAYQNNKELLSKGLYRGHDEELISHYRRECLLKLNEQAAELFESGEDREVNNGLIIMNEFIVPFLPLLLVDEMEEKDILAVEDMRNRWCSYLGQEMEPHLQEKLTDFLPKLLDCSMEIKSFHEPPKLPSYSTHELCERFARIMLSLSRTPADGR
Summary of the method: as §1

USP28 = target: T3, USP28 (UniProt Q96RU2)
T3 sequence (whole entry): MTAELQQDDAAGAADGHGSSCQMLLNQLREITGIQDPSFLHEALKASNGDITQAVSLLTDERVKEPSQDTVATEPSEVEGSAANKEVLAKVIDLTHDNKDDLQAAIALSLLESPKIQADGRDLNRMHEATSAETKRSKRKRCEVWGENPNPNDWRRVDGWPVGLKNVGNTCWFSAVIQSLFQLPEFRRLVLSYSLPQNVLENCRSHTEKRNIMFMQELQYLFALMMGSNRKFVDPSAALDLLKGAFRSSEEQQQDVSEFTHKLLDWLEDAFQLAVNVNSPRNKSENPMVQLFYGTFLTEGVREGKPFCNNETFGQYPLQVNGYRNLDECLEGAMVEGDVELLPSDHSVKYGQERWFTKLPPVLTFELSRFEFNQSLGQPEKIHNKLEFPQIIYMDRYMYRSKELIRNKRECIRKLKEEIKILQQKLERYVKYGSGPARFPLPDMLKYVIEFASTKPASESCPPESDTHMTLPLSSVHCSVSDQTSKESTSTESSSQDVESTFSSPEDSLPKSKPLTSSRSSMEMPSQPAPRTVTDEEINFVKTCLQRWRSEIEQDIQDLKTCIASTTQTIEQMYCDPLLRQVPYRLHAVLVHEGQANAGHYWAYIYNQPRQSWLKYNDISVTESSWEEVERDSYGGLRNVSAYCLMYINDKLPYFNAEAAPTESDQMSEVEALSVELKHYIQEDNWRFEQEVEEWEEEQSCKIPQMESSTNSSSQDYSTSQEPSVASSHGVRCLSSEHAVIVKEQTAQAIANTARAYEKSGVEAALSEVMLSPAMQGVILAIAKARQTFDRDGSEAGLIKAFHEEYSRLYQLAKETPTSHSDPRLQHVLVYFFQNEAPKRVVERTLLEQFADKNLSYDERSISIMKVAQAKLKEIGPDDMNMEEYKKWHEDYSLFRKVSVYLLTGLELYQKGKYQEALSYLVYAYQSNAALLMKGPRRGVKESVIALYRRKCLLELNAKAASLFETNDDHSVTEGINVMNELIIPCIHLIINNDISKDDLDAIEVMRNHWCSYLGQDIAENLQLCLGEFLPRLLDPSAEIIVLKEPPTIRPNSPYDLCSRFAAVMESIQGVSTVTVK
Summary of the method: as §1

USP16, sequence (Q9Y5T5 whole entry, looked up, the tested form may be a part): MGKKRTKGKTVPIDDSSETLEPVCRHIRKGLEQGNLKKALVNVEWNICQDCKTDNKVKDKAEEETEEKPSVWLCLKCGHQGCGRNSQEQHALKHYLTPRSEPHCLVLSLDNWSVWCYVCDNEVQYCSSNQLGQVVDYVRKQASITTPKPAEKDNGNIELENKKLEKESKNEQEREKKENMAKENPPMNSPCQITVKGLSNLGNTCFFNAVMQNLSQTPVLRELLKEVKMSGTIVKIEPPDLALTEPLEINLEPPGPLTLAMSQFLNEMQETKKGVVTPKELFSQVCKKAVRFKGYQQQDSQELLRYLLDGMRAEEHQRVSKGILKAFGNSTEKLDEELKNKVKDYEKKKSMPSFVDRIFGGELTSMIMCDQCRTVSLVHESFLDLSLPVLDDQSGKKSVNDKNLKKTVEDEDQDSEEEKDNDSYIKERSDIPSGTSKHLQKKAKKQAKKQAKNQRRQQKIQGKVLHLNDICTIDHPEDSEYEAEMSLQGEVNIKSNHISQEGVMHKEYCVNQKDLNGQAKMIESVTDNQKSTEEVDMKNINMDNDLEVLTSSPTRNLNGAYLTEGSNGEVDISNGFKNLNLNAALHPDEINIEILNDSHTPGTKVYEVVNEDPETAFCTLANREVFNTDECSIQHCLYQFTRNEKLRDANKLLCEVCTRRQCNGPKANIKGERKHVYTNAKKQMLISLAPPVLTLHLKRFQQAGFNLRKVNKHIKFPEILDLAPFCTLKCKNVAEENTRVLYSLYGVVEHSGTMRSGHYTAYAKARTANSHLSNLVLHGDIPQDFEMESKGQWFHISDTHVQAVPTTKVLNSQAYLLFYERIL

Structure (SMILES): O=C(CCl)Nc1cc(Cl)ccc1-n1cncn1
- log2 ratio of Biotin-Ahx-Ub-VS probe labelling (USP16): 0.0892
- log2 ratio of Biotin-Ahx-Ub-VS probe labelling (USP19): -0.987
- log2 ratio of Biotin-Ahx-Ub-VS probe labelling (USP24): -1.34 (active)
- log2 ratio of Biotin-Ahx-Ub-VS probe labelling (USP25): -1.65 (active)
- log2 ratio of Biotin-Ahx-Ub-VS probe labelling (USP28): -2.34 (active)

From the supplement of paper PMC11732987, “Enantioselective OTUD7B fragment discovery through chemoproteomics screening and high-throughput optimisation” (Communications Chemistry, 2025)
